Reference: ChEMBL document CHEMBL4888484, “Replenishing the malaria drug discovery pipeline: Screening and hit evaluation of the MMV Hit Generation Library 1 (HGL1) against asexual blood stage Plasmodium falciparum ,using a nano luciferase reporter read-out” (2022)
The campaign covered roughly 4,800 compounds. About 410 (8.5%) showed an effect of 50% or more. What follows is part of a selection rich in strong results, with near analogues and random picks from the rest.

Test system: Plasmodium falciparum
Test: Confirmatory screen in NF54 pLDH assay, in single point, at 2uM, 72h
Format: functional, Erythrocyte
Details: timepoint 72 hour

First: CC(C(=O)N1CCCC1c1cccs1)N(C)Cc1ncnn1C (configuration not stated)
Second: COc1ccsc1S(=O)(=O)N(CCN(C)C)C1CCCC1
The “% Inhibition” value of the first is higher: 4% for the first, -9% for the second.

Compared with `Clc1ccc(-c2noc(CN(Cc3cccs3)Cc3cccs3)n2)cc1`, `Cc1ccccc1[C@H]1CC(=O)Nc2c1c(C)nn2-c1nncc(-c2ccc(Cl)cc2)n1` is higher in “% Inhibition” value: 6% for the first, 15% for the second.

Going from `COc1ccc(CC(=O)NCCOCCO)cc1` to `COc1ccc2ncc(=O)n(CCOc3ccccc3)c2c1`, the “% Inhibition” value rises from 8% to 9%.

Compared with `N#CC1(O)C(C2COC3(CCCCC3)O2)OC2OC3(CCCCC3)OC21` (configuration not stated), `NC1(c2noc([C@@H]3CCCO3)n2)CCCCCC1` is higher in “% Inhibition” value: 10% for the first, 13% for the second.

Going from `Cc1sc(NC(N)=O)nc1Cc1ccccc1` to `CNc1nccc(OCc2ccccc2)n1`, the “% Inhibition” value falls from 10% to 9%.

Compared with `CN1CCN(c2nc(O)c3c(n2)NC(=O)C[C@H]3c2c(F)cccc2F)CC1`, `CCN1CCN(c2nc(O)c3c(n2)NC(=O)C[C@H]3c2cccc(F)c2)CC1` is lower in “% Inhibition” value: 0% for the first, -7% for the second.

Compared with `CCOc1cc(C(c2c(C)n(C)n(-c3ccccc3)c2=O)c2c(C)n(C)n(-c3ccccc3)c2=O)ccc1OCc1ccccc1`, `COc1ccccc1N(Cc1ccccc1)C1=NC(=[N+](Cc2ccccc2)c2ccccc2OC)c2ccccc21` is higher in “% Inhibition” value: 38% for the first, 67% for the second.

Going from `CCOC(=O)N1CCC(NC(=O)c2cn[nH]c2-c2ccc(OCC)c(Cl)c2)CC1` to `O=C(NC1CCN(Cc2ccccc2)CC1)c1cn[nH]c1-c1ccccc1`, the “% Inhibition” value falls from 10% to 6%.

Going from `O=C(C[C@H]1CCN(C(=O)Nc2ccc3c(c2)OCCO3)C1)NCc1ccncc1` to `CNc1nc(Nc2ccc3c(c2)OCCO3)nc2ccccc12`, the “% Inhibition” value rises from 7% to 103%.

Going from `Cc1cc(C)cc([C@@H](O)CNC(=O)NCC(C)(C)c2ccncc2)c1` to `Cc1ccc(NC(=O)CC(=O)O)c(C)c1`, the “% Inhibition” value falls from 3% to -5%.

Compared with `Cc1nn2c(-c3ccc(-c4ccccc4)cc3)ccnc2c1Br`, `Cc1ccccc1CC(=O)Nc1ccc(-c2nc3ncccc3o2)cc1` is lower in “% Inhibition” value: 9% for the first, 5% for the second.

Going from `Cc1nonc1NC(=O)CCCC1CCCC1` to `CC(=O)NCCNC(=O)Nc1ccccc1N(C)C1CCCC1`, the “% Inhibition” value falls from 8% to -5%.

First: O[C@@H](CNCc1ccsc1C(F)(F)F)c1cc(Cl)c2c(c1)OCCO2
Second: CC[C@H]1Cn2c(C(=O)NCc3ccc4c(c3)OCO4)cc3c(Cl)ccc(c32)O1
The “% Inhibition” value of the first is higher: 29% for the first, -10% for the second.

First: NC(=O)COCC(=O)Nc1ccccc1
Second: O=C(Nc1ccc(N2CCOCC2)c(F)c1)OCc1ccccc1
The “% Inhibition” value of the first is lower: -9% for the first, 2% for the second.

Going from `CCc1[nH]nc(NC(=O)c2c(C)ccnc2O)c1C` to `Cc1cc(C)c(C(=O)O)cc1NC(=O)c1oc(C2CC2)nc1C`, the “% Inhibition” value rises from -11% to -8%.

Compared with `CO[C@@H](CNC(=O)c1nc2n(n1)-c1ccccc1S(=O)(=O)N2)c1ccccc1`, `C[C@H](Nc1nc(N2CCCCC2)nc2ccccc12)c1ccccc1` is lower in “% Inhibition” value: 0% for the first, -6% for the second.

Compared with `O=c1[nH]nc2c(N3CC[C@H](NCc4ccc(F)cc4)C3)nccn12`, `CCOc1cc(CNC2CCN(C(C)=O)CC2)ccc1OCc1c(F)cccc1Cl` is higher in “% Inhibition” value: 11% for the first, 13% for the second.

First: COc1ccc(C)cc1NC(=O)N1CC(c2nc(C(C)C)nn2C)C1
Second: Cc1ccc(NC(=O)Nc2c(C3=CCCCC3)c(C)nn2C)cc1C
The “% Inhibition” value of the first is higher: 1% for the first, -13% for the second.

Going from `c1cn2cnnc2c(N(CC2CC2)CC2CC2)n1` to `CCCCCC1CCC(c2ccc(-c3ccc(CC)cn3)cc2F)CC1` (configuration not stated), the “% Inhibition” value rises from -5% to 7%.

First: O=C(Cn1cnc2ccc(Cl)cc2c1=O)NCc1ccc2c(c1)OCO2
Second: Cc1ccc(Cn2c(=O)c(C(=O)NCc3ccc4c(c3)OCO4)nn(-c3ccc(C(C)C)cc3)c2=O)cc1
The “% Inhibition” value of the first is lower: -5% for the first, 52% for the second.

Going from `CC(C)(C)OC(=O)N1CC(NC(=O)C2CC2c2ccccc2C(F)(F)F)C1` (configuration not stated) to `O=C(CCNC(=O)C1CC1c1c(F)cccc1Cl)NC1CCS(=O)(=O)C1` (configuration not stated), the “% Inhibition” value falls from -16% to -19%.

Going from `CCc1c([C@H](C)S(=O)(=O)c2ccccc2)[nH]c(=O)n1Cc1cccs1` to `c1ccc(CCNc2nc(-c3ccccn3)cs2)cc1`, the “% Inhibition” value rises from -7% to 31%.

Going from `Cc1cc(N2CCN(c3ccccn3)CC2)n2cc(-c3ccccc3)nc2n1` to `CN1CCN(c2nc(-c3cccc(C(F)(F)F)c3)nc3c2cnn3Cc2ccccc2)CC1`, the “% Inhibition” value falls from 14% to -3%.

Going from `O=S(=O)(C1CC1)N1CC[C@H](CO)C1` to `CCN1CCC2CCC(C1)N2C(=O)Nc1ccc(OC2CCC2)c(F)c1` (configuration not stated), the “% Inhibition” value falls from 0% to -18%.

First: Cc1ccc(S(=O)(=O)Cc2nc(-c3ccc(C(=O)Nc4ccc(C)cc4Cl)cc3)oc2C)cc1
Second: Cc1ccccc1[C@H]1CCN(c2ccc(NC(=O)c3ccc(Cl)cc3)c(C(=O)O)c2)C1
The “% Inhibition” value of the first is higher: 14% for the first, -17% for the second.

Going from `COc1cccc(-c2noc3nc(C)cc(C(=O)NCCCn4ccc(C)n4)c23)c1` to `CCCc1cc(-c2nc(-c3ccc(-n4nc(C)cc4N)cc3)no2)n(C)n1`, the “% Inhibition” value rises from 11% to 88%.

First: Cc1ccc(NC(=O)C2C3NC(=O)N(c4ccccc4)C2(C)Oc2ccc(C)cc23)c(C)c1 (configuration not stated)
Second: COc1ccccc1N1CCN(CC(=O)Nc2c3c(nc4ccccc24)N(c2cccc(C)c2)CC3)CC1
The “% Inhibition” value of the first is higher: -9% for the first, -24% for the second.

Compared with `CC(C)c1ccc(N2C(=O)[C@H](CC(=O)N3CCN(C)CC3)N=C2O)cc1`, `Cc1ccc(C(=O)Nc2ccc(N3CCN(CCC#N)CC3)cc2C(=O)O)cc1` is lower in “% Inhibition” value: 9% for the first, -6% for the second.

Going from `Cc1cc(N)n(-c2nc(-c3ccccc3)cc(=O)[nH]2)n1` to `Cc1ccc2nc(-c3cc4ccccc4o3)cn2c1`, the “% Inhibition” value rises from -1% to 52%.

Compared with `Cc1n[nH]c(C)c1NC(=O)CN1CC(C)OC(C)C1` (configuration not stated), `CC(C)(C)NC(=O)CNc1nnc(C2CC2)s1` is higher in “% Inhibition” value: -7% for the first, 12% for the second.

Going from `O=C(Cn1cnc2nc(N3CCCCC3)sc2c1=O)Nc1cc(Cl)cc(Cl)c1` to `Cc1ccccc1CNC(=O)[C@H]1CCCN(c2nc3cccnc3n(Cc3ccccc3)c2=O)C1`, the “% Inhibition” value falls from 1% to -6%.

Compared with `COC(=O)C1(NC(=O)c2scnc2C)CCCCC1`, `CCc1nnc(NC(=O)NCc2c[nH]nn2)s1` is lower in “% Inhibition” value: -5% for the first, -6% for the second.

Going from `CC1CCC2C(CCC(C)N2C(=O)c2cc3nc4c(c(C(F)(F)F)n3n2)CCc2ccccc2-4)C1` (configuration not stated) to `CN(c1nc2c(cnn2C)c(=O)[nH]1)C1CCCC1c1ccc(C(F)(F)F)cc1` (configuration not stated), the “% Inhibition” value rises from 1% to 10%.

Compared with `Cc1ccccc1CNC(=O)[C@H]1CCCN(c2nc3ccccc3[nH]c2=O)C1`, `N#Cc1ccc2c(c1)N(Cc1ccccc1F)C(=O)[C@@H]1CCCN21` is lower in “% Inhibition” value: 13% for the first, 7% for the second.

Going from `CC(C)(C)C(=O)/C(=N\OC(=O)Nc1ccc(Cl)cc1)n1cncn1` to `O=S(=O)(c1ccc(Cl)cc1)n1ccc(C2CC2)n1`, the “% Inhibition” value rises from 0% to 4%.

First: CCCCn1nnc(N(C(=O)c2cccc3c(Br)cccc23)C(=O)c2cccc3c(Br)cccc23)n1
Second: NS(=O)(=O)c1ccc(CCNc2nc(-c3ccccc3)nc3ccccc23)cc1
The “% Inhibition” value of the first is lower: 0% for the first, 5% for the second.

Going from `Cc1ccc(C(=O)Nc2cc3c4c(c2)C2CCCC2CN4CC2CCCC32)cc1` (configuration not stated) to `Cc1cnn(CCCNC(=O)c2ccc3[nH]c4c(c3c2)CCCC4)c1`, the “% Inhibition” value falls from 54% to 5%.

Compared with `CCNc1ccnc(NCc2nc(-c3cccc(F)c3)c(-c3ccccn3)[nH]2)n1`, `Cc1c(-c2ccc(F)cc2)[nH]c2ccc(CNc3nccc(N(C)C)n3)cc12` is higher in “% Inhibition” value: 22% for the first, 50% for the second.

Compared with `Cc1nn(C)cc1-c1n[nH]cc1Br`, `Cc1cccn2cc(CN(C)[C@H](c3ccccn3)C3CC3)nc12` is lower in “% Inhibition” value: 7% for the first, 4% for the second.

First: CC1COCCC1NCc1ncn(Cc2cccc(F)c2)n1 (configuration not stated)
Second: COc1cccc(CNCCCN2CCOCC2)c1OCc1ccc(F)cc1Cl
The “% Inhibition” value of the first is lower: -4% for the first, 1% for the second.

First: CCN1CCN(C2CCN(c3ncc(F)c(OC)n3)CC2)CC1
Second: COc1nc(N2[C@@H]3CC[C@H]2C[C@@H](OC)C3)ncc1F
The “% Inhibition” value of the first is lower: 50% for the first, 52% for the second.

Going from `Cc1c[nH]c(=O)n1-c1ccc(C(=O)NCCc2cc(F)cc(F)c2)cc1` to `O=C1C[C@H](c2nc3cc(Cl)ccc3o2)CN1c1ccc(F)cc1`, the “% Inhibition” value falls from 10% to -13%.

Going from `O=C(CC1COCCN1C(=O)C1CCc2ccccc21)c1ccco1` (configuration not stated) to `CC1(C)c2ccccc2CCN1C(=O)CCc1ncc(-c2ccccc2)o1`, the “% Inhibition” value rises from -17% to 8%.

`CCOc1c(CNCCN(C)C)cc(Br)cc1OC` and `CCC(=O)OCCN1CCN(CCN(C(=O)CC)c2ccc(C3CCCC3)cc2)CC1` are the same in “% Inhibition” value: 3% for the first, 3% for the second.

First: COc1ccc2nc(N3CN(Cc4ccccc4)CN(c4nc5ccc(OC)cc5s4)C3)sc2c1
Second: COc1ccc2c(/C=C/c3cc[n+](C)cc3)cn(Cc3ccccc3)c2c1
The “% Inhibition” value of the first is lower: 1% for the first, 62% for the second.

Compared with `O=C(N[C@@H](N1CCOCC1)C(Cl)(Cl)Cl)c1ccccc1Cl`, `O=C(CN1CCCC1)N1CCCN(S(=O)(=O)c2ccccc2)[C@H]1c1ccccc1` is lower in “% Inhibition” value: 8% for the first, -2% for the second.

First: Cc1ccc(CNc2ccc(S(C)(=O)=O)cc2)c(=O)n1C
Second: CNc1nc(NCc2ccccc2)nc2ccccc12
The “% Inhibition” value of the first is lower: -9% for the first, 91% for the second.

First: c1ccc2oc(-c3ccnc4nncn34)cc2c1
Second: Cc1ccc(-c2nc3ncccn3c2Nc2ccc3c(c2)OCCO3)o1
The “% Inhibition” value of the first is higher: 3% for the first, -4% for the second.

Compared with `O=C1c2ccccc2[C@@H](Nc2ccc3c(c2)OCCO3)N1c1ccccn1`, `COc1ccc2cc3n(c2c1)C[C@](C(=O)NC1CCCCCC1)(c1ccccc1)N(Cc1cccc(Br)c1)C3=O` is higher in “% Inhibition” value: -8% for the first, 10% for the second.

Going from `COc1ccc(CNc2nc(-c3nnc(-c4ccccc4)o3)nc3ccccc23)cc1` to `CNc1nc(NCCc2ccccc2)nc2ccccc12`, the “% Inhibition” value rises from -3% to 92%.

Going from `CCN(CC)c1ccc(C(=O)C(F)(F)F)c(O)c1` to `CN1CCC(n2ncc3[nH]c(-c4ccc(C(F)(F)F)cc4)nc32)CC1`, the “% Inhibition” value rises from 0% to 99%.
